Nine molecules from PubChem BioAssay (Tox21) can be followed below.

Molecules are shown by their SMILES. Values without a mark were called inactive. Records with an inconclusive call do not appear. Activity calls are given as the source filed them. Unless noted, calls follow the shape of the dose curve; as a rule, active = well fitted curve in the direction sought with a large enough effect in the repeat runs; inconclusive = weak or mixed curves; inactive = no such curve, though single readings can be large; an effect the other way counts as inactive or inconclusive.

The nature of experiment [1]: qHTS assay to test for compound auto fluorescence at 535 nm (green) in HEK293 cells (AID 720680). On the technique in general: qHTS replaces the single test concentration by a dilution series.
Experiment [2] is described as follows: qHTS assay to test for compound auto fluorescence at 460 nm (blue) in HEK293 cell free culture (AID 720681). In outline:
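Test compounds were pinned into cell-free culture medium (DMEM with 10% FBS) and fluorescence was read directly at Ex/Em 405/460 nm. Signals were expressed as fluorescence equivalents of triamterene, with DMSO vehicle as control.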

Experiment [3] in a line: qHTS assay to test for compound auto fluorescence at 535 nm (green) in HEK293 cell free culture (AID 720682). In outline: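 Green-label autofluorescence (485 nm excitation, 535 nm emission) measured on compound added to cell-free culture medium (DMEM, 10% FBS). Output is expressed relative to fluorescein.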
Experiment [4] can be described thus: qHTS assay to test for compound auto fluorescence at 590 nm (red) in HEK293 cell free culture (AID 720683). The method, boiled down:
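Tox21 10K library compounds were pinned into cell-free DMEM with 10% FBS and fluorescence was read at excitation 540 nm. Activity is expressed as Rose Bengal sodium equivalency.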

A short description of experiment [5]: qHTS assay to test for compound auto fluorescence at 590 nm (red) in HepG2 cell free culture (AID 720684). In outline:
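Red fluorescence (540 nm excitation, 590 nm emission) was measured after compound transfer into cell-free MEM supplemented with 10% FBS. Values are equivalencies against Rose Bengal sodium.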

Experiment [6] can be described thus: qHTS assay to test for compound auto fluorescence at 460 nm (blue) in HepG2 cell free culture (AID 720685). In outline: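 Compound (23 nL) or DMSO pinned into cell-free MEM with 10% FBS; blue fluorescence read at 405/460 nm excitation/emission, expressed as auto-fluorescence equivalency to triamterene.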
A short description of experiment [7]: qHTS assay to test for compound auto fluorescence at 535 nm (green) in HepG2 cell free culture (AID 720686).
Experiment [8] in a line: qHTS assay to test for compound auto fluorescence at 460 nm (blue) in HepG2 cells (AID 720687). In outline:
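Cells (2,000/well in MEM with 10% FBS) attached overnight at 37 C, then were exposed to compound or DMSO for 1 hr at 37 C, 5% CO2. Fluorescence read at Ex/Em 405/460 nm, expressed as triamterene-equivalent signal.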

The target in experiment [9] is Glucocorticoid receptor (Homo sapiens) (UniProt P04150). The experiment in a line: qHTS assay to identify small molecule agonists of the glucocorticoid receptor (GR) signaling pathway (AID 720691; active = well fitted activation curve with a large enough effect in the signal ratio in the repeat runs, not every such curve was filed as active; the % refers to the signal ratio). The method, boiled down: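 Agonist mode in a HeLa line carrying a GRE-controlled beta-lactamase reporter. Compounds act for 18 h at 37 C before a 2 h room-temperature FRET substrate step and fluorescence reading.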

Experiment [10] is described as follows: qHTS assay to identify small molecule antagonists of the glucocorticoid receptor (GR) signaling pathway - cell viability counter screen (AID 720693). Also: nearly all actives have a fitted effect of over 55% in size.
Experiment [11] can be described thus: qHTS assay for identifying genotoxic compounds that show differential cytotoxicity against isogenic chicken DT40 cell lines with known DNA damage response pathways - wild type cell line (AID 743012). Also: nearly all actives have a fitted effect of over 60% in size. Also: potency is read from the fitted curve at half-maximal effect. The method, boiled down:
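Cells (DT40 wild type, 300/well) are treated with DMSO-dissolved compounds after a ~0.5 h pre-incubation and kept 40 h at 37 C/5% CO2. Viability is then measured by CellTiter-Glo luminescence following 30 min at room temperature.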

Experiment [12] is described as follows: qHTS assay for identifying genotoxic compounds that show differential cytotoxicity against isogenic chicken DT40 cell lines with known DNA damage response pathways - Rev3 mutant cell line (AID 743014). Also: nearly all actives have a fitted effect of over 55% in size. Also: potency is read from the fitted curve at half-maximal effect.
A short description of experiment [13]: qHTS assay for identifying genotoxic compounds that show differential cytotoxicity against isogenic chicken DT40 cell lines with known DNA damage response pathways - Rad54/Ku70 mutant cell line (AID 743015). Also: nearly all actives have a fitted effect of over 60% in size. Also: potency is read from the fitted curve at half-maximal effect.
The nature of experiment [14]: qHTS assay to identify small molecule antagonists of the androgen receptor (AR) signaling pathway using the MDA cell line - cell viability counter screen (AID 743041; also: nearly all actives have a fitted effect of over 45% in size; also: potency is read from the fitted curve at half-maximal effect). The method, boiled down: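 MDA-kb2 AR-luc human breast carcinoma cells (MMTV-luciferase, AR/GR responsive) were treated with compounds plus R1881 agonist for 16 h at 37 °C. Viability was read as CellTiter-Fluor fluorescence in the same wells as the reporter assay.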

Experiment [15] in a line: qHTS assay to identify small molecule antagonists of the thyroid receptor (TR) signaling pathway - cell viability counter screen (AID 743064). Also: nearly all actives have a fitted effect of over 50% in size. Also: potency is read from the fitted curve at half-maximal effect. In outline:
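GH3.TRE-Luc rat pituitary cells dosed after 4 hr plating, co-stimulated with T3 at 1 nM final, incubated 23.5 h at 37 C. Viability measured in the same wells by CellTiter-Fluor fluorescence after 30 min further at 37 C.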

Experiment [16] can be described thus: qHTS assay to identify small molecule antagonists of the androgen receptor (AR) signaling pathway - cell viability counter screen (AID 743033; also: nearly all actives have a fitted effect of over 45% in size).
The target of experiment [17] is Glucocorticoid receptor (Homo sapiens) (UniProt P04150). The experiment in a line: qHTS assay to identify small molecule antagonists of the glucocorticoid receptor (GR) signaling pathway (AID 720692; active = well fitted inhibition curve with a large enough effect in the signal ratio in the repeat runs, not every such curve was filed as active; the % refers to the signal ratio). In outline:
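Cells plated, rested 4 h at 37 C/5% CO2; compounds in DMSO pin-transferred; dexamethasone added to 5 nM final; 18 h at 37 C; B/G FRET substrate added, 2 h room temperature; fluorescence measured.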

The target of experiment [18] is Androgen receptor (Homo sapiens) (UniProt P10275). In words: qHTS assay to identify small molecule agonists of the androgen receptor (AR) signaling pathway (AID 743036; active = well fitted activation curve with a large enough effect in the signal ratio in the repeat runs, with a control signal flat, not every such curve was filed as active; the % refers to the signal ratio). The method, boiled down: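 AR-UAS-bla HEK293 cells, plated 4 h before dosing, were treated with compound for 16 h at 37C. beta-Lactamase reporter read after 2 h with LiveBLAzer B/G FRET substrate at room temperature.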

For experiment [19] the target is unchanged. In words: qHTS assay to identify small molecule agonists of the androgen receptor (AR) signaling pathway using the MDA cell line (AID 743040; also: nearly all actives have a fitted effect of over 20% in size). The method, boiled down: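 MDA-kb2 breast carcinoma cells stably carrying an MMTV-driven luciferase reporter (AR- and GR-responsive) were seeded and held 5 h at 37C, 0% CO2, then exposed to compounds in DMSO for 16 h. Luminescence was read 30 min after ONE-Glo addition.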

Experiment [20] has the same target. In words: qHTS assay to identify small molecule antagonists of the androgen receptor (AR) signaling pathway using the MDA cell line (AID 743042; also: nearly all actives have a fitted effect of over 55% in size). In outline: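 MDA-kb2 cells (human breast carcinoma, stably carrying an MMTV-luciferase reporter responsive to AR and GR) were plated at 3,000 cells/well and preincubated 5 hr at 37C, then given compound plus R1881 agonist for 16 h. ONE-Glo luminescence was read.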

Sequence of Glucocorticoid receptor (Homo sapiens) (P04150 whole entry, looked up): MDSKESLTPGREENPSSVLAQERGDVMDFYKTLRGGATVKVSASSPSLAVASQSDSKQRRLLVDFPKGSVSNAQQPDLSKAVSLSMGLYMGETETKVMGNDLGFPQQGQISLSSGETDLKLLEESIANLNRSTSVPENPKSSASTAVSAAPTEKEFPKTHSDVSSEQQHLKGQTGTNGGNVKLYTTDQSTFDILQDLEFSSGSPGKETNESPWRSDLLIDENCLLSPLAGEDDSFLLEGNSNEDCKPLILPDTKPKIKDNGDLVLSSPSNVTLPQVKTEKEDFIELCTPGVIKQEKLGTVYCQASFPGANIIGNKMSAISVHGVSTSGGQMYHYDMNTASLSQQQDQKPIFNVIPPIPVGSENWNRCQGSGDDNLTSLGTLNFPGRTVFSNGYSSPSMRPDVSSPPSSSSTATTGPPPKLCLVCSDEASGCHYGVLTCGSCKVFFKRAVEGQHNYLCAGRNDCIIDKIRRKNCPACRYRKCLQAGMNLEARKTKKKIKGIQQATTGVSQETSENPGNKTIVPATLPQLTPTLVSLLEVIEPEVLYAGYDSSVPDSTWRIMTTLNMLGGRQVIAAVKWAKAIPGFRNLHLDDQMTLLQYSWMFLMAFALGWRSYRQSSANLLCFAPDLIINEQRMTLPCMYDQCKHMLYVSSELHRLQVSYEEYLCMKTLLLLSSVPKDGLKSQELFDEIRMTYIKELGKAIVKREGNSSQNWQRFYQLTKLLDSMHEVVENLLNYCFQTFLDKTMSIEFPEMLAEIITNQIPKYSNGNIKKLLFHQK
Sequence of Androgen receptor (Homo sapiens) (P10275 whole entry, looked up): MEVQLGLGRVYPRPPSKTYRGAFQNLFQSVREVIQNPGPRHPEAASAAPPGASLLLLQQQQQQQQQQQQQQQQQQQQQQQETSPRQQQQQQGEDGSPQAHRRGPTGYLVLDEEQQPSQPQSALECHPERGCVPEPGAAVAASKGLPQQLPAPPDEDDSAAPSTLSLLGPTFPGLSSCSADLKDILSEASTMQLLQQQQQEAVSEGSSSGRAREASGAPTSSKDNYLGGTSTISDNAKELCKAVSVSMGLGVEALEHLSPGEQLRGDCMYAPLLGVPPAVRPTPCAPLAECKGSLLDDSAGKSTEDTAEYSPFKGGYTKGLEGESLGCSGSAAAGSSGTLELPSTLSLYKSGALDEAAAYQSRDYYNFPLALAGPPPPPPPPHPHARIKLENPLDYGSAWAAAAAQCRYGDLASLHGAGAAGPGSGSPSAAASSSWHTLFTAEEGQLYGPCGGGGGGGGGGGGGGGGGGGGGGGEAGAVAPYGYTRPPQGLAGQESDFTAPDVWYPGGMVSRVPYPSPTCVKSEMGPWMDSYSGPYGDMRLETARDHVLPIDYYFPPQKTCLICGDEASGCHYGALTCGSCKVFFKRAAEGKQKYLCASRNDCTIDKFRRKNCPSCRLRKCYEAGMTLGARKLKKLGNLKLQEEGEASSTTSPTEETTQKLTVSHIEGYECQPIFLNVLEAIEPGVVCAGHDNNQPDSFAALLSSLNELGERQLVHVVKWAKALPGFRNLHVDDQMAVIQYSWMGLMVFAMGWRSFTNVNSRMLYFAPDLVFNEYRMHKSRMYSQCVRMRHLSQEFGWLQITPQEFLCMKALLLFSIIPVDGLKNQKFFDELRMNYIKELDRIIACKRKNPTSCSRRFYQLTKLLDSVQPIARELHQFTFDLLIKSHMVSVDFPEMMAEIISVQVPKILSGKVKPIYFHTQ

Take `CC(C)CC(C)(C)C`: the outcome in experiment [1], in experiment [3], in [4], in experiment [5], in experiment [6] and in experiment [7] was inactive. In addition, in experiment [8], the outcome was inactive. The Potency entry in experiment [2], in experiment [9], in experiment [10], in experiment [11], in experiment [12] and in [13] was “inactive” each time. Moreover, the Potency result in experiment [14] and in [15] was “inactive” throughout.
Turning to `CCCCCCCCCC(C)C=O` (stereo not drawn), the outcome in [1], in experiment [3], in [4], in experiment [5], in experiment [6] and in experiment [7] was inactive. Further, in experiment [8], the molecule was classed as inactive. In addition, the Potency result in experiment [2], in experiment [9], in [10], in experiment [11], in [12] and in [13] was “inactive” each time. The Potency result in experiment [16], in experiment [14] and in experiment [15] was “inactive” in each case.
With `Cc1ccc2ccccc2c1[N+](=O)[O-]`, the call in [1], in experiment [3], in experiment [4], in [5], in [6] and in experiment [7] was inactive. Also, the molecule was classed as inactive in experiment [8]. The Potency result in experiment [2], in [9], in experiment [10], in experiment [14] and in experiment [15] was “inactive” each time.
Regarding `C=CC(C)CCC=C(C)C` (stereo not drawn), the molecule was classed as inactive in experiment [1], in [3], in experiment [4], in experiment [5], in experiment [6] and in experiment [7]. For the same molecule, the call in experiment [8] was inactive. In addition, the Potency entry in experiment [2], in experiment [17], in experiment [10], in experiment [11], in experiment [12] and in experiment [13] was “inactive” each time. Also, the Potency entry in experiment [16], in [14] and in experiment [15] was “inactive” in each case.
Turning to `Clc1cc(Cl)c2c(c1)N=C1CCCCCN1C2`, the result in experiment [1], in experiment [3], in experiment [4], in [5], in experiment [6] and in experiment [7] was inactive. In addition, the molecule was classed as inactive in experiment [8]. The Potency entry in experiment [2], in [17], in [10], in experiment [14] and in experiment [15] was “inactive” throughout. The Potency in experiment [11] was 13.3 µM (active); in experiment [12] it was 8.41 µM (active); in [13], 13.3 µM (active).
Take `O=C1c2ccccc2C(=O)C1c1ccc2cc(S(=O)(=O)O)cc(S(=O)(=O)O)c2n1`: the result in [1], in [3], in experiment [4], in experiment [5], in experiment [6] and in experiment [7] was inactive. In addition, the call in experiment [8] was inactive. Moreover, the Potency entry in [2], in experiment [9], in experiment [10], in [11] and in experiment [16] was “inactive” throughout. The Potency was 52.5 µM (active) in [14] and 33.1 µM (active) in experiment [15].
As for `Cc1nc(C)c(C)nc1C`, the molecule was classed as inactive in experiment [1], in experiment [3], in [4], in experiment [5], in [6] and in experiment [7]. The molecule was classed as inactive in [8], in experiment [18] and in [19]. The Potency entry in [2], in experiment [9], in experiment [17], in [10], in experiment [12] and in experiment [14] was “inactive” each time. In addition, the Potency result in experiment [20] and in experiment [15] was “inactive” each time.
Take `CC(C)=CCC/C(C)=C/C=N/O`: the molecule was called inactive in experiment [1], in [3], in experiment [4], in [5], in [6] and in [7]. In experiment [8], the result was inactive. Besides, the Potency entry in experiment [2], in experiment [9], in experiment [10], in experiment [16], in experiment [14] and in experiment [15] was “inactive” each time.
In the case of `[O-][n+]1ccc(Cl)cc1`, the result in experiment [1], in [3], in experiment [4], in experiment [5], in experiment [6] and in experiment [7] was inactive. The molecule was called inactive in [8]. The Potency entry in [2], in experiment [9], in [17], in experiment [10], in [12] and in experiment [13] was “inactive” throughout. Besides, the Potency result in experiment [14] and in experiment [15] was “inactive” in each case.
